The structures appear in SMILES notation.

This is an account of results in PubChem BioAssay.

Assay [1] concerns the target Tumor necrosis factor receptor superfamily member 10B (Homo sapiens) (UniProt O14763). Description: caspase-8 TRAIL sensitization, hit retest, confirmation, cell-based, NB7+caspase-8, with/without TRAIL, luminescence panel (AID 651596). The note with it: NB7 neuroblastoma + caspase-8, TRAIL sensitization, luminescence viability, with TRAIL, mean of runs, at 10 µM, stronger effect = higher value.

Assay in assay [2]: as above
As to conditions: NB7 neuroblastoma + caspase-8, without TRAIL, luminescence viability, without TRAIL, mean of runs, at 10 µM; in the data active = activity above about 50%; inactive = the rest.

Sequence of Tumor necrosis factor receptor superfamily member 10B (Homo sapiens) (O14763 whole entry, looked up): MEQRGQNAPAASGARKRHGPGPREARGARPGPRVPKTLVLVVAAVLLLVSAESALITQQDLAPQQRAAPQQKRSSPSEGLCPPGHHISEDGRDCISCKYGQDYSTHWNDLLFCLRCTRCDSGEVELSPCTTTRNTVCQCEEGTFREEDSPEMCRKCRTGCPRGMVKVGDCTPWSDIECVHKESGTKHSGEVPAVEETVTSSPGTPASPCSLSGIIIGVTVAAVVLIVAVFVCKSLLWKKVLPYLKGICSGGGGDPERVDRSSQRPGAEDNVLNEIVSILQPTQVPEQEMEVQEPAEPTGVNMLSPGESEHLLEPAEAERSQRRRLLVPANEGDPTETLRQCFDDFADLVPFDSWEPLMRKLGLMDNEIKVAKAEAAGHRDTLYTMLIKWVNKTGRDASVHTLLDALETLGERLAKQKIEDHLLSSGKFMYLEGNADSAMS

For `O=C(Nc1ccc2[nH]ccc2c1)c1ccccc1`, the activity in assay [1] came to 81.1%; in assay [2] it was 75.3%.
In the case of `Cc1ccc2nc(-c3ccc(NC(=O)COC(=O)c4ccc([N+](=O)[O-])o4)cc3)sc2c1`, the activity worked out at 70.1% in assay [1] and 69.9% in assay [2].
Taken in the same sequence, the figures for `CC(C)OC(=O)Nc1ccc2c(c1)N(C(=O)N1CCN(C)CC1)c1ccccc1CC2` were 86.2% and 84.2%.
As for `O=C(NCCN1C(=O)S/C(=C\c2ccc(Cl)c([N+](=O)[O-])c2)C1=O)C1=COCCO1`, the values for the activity in assay [1] and in assay [2] were 63.1% and 72.9%, respectively.
The corresponding values for `CCCCC1CCC(C(=O)N(CCCC)c2c(N)n(CCCC)c(=O)[nH]c2=O)CC1` (stereo not drawn) are 81.5% and 77.5%.
Take `N/C(CCS(=O)(=O)c1ccc(Cl)cc1)=N\OC(=O)c1ccccc1C(F)(F)F`: the activity in assay [1] came to 94.2%; in assay [2], 93.6%.
Taken in the same sequence, the figures for `C/C(=N\NC(=O)c1ccc2ccccc2c1)c1cccs1` were 60.5% and 67.2%.
Taken in the same sequence, the figures for `COc1cccc2cc(-c3nc4ccccc4[nH]3)c(=O)oc12` were 64.5% and 61.1%.
The corresponding values for `COC(=O)c1ccc2c(c1)C(C)(C)C(/C=C/c1ccc(OC)c(OC)c1OC)=[N+]2C` are 73.8% and 68.9%.
As to `Fc1ccc(-c2nnc(-c3ccc(Cl)cc3Cl)o2)cc1`, the activity in assay [1] stood at 85.4%; in assay [2], 84.5%.
The corresponding values for `O=C(Nc1ccc2c(c1)CCC2)c1ccccc1F` are 30.3% and 36.4%.
The corresponding values for `Cc1cnc(NC(=O)COc2ccccc2Cl)s1` are 83% and 82.7%.
Turning to `Cc1ccc2nc(-c3cccc(N)c3)[nH]c2c1`, the activity in assay [1] was found to be 71.5%; in assay [2], 59.6%.
In the case of `O=C(Nc1ccc2c(c1)OCCO2)c1ccccn1`, the values for the activity in assay [1] and in assay [2] were 75.8% and 69.1%, respectively.
Taken in the same sequence, the figures for `Cc1ccc(CSc2nnc(-c3cccnc3)o2)cc1` were 43.5% and 45.6%.
Taken in the same sequence, the figures for `Nc1ccccc1C#CC(=O)c1ccccc1` were 33.9% and 94.2%.
The corresponding values for `C/C=C/c1ccc(OCCCNC2CCCC2)c(OC)c1` are 1.5% and -12.4%.
Take `CCOc1ccc(OCC(=O)Nc2cccc(S(=O)(=O)NC3=NCCC3)c2)cc1`: the activity in assay [1] worked out at 68.9%; in assay [2], 64.6%.
As for `Cc1cc(C)c2c(c1)/C(=C/C(=O)c1ccc(Br)s1)C(=O)N2`, the activity in assay [1] turned out to be 91.8%; in assay [2], 98%.
Taken in the same sequence, the figures for `CCc1sc(C(=O)N2CCc3ccccc32)cc1C` were 46.1% and 44.7%.
The corresponding values for `O=C(Nc1cccc(-n2cnnn2)c1)c1ccc(C(F)(F)F)cc1` are 21.7% and 10.3%.
Taken in the same sequence, the figures for `COc1ccccc1N1CCN(c2ccc3ccccc3n2)CC1` were 38.5% and 24.1%.
With `COc1ccc2oc(-c3ccc(NC(=O)c4ccc(N5CCOCC5)c([N+](=O)[O-])c4)cc3)nc2c1`, the activity was found to be 52% in assay [1] and 24.4% in assay [2].
Taken in the same sequence, the figures for `O=c1[nH]c(/C(=N\O)c2ccccc2)no1` were 88.8% and 89.6%.
Taken in the same sequence, the figures for `O=C(CCl)N(Cc1ccccc1)c1ccccc1` were 99% and 98.9%.
Taken in the same sequence, the figures for `N#C/C(=C(/O)c1ccc([N+](=O)[O-])s1)c1nc2ccccc2[nH]1` were 36.3% and 25%.
Regarding `COc1cccc(/C=C/C(=O)Nc2ccc3c(c2)OCCO3)c1OC`, the activity was 83.7% in assay [1] and 82% in assay [2].
The corresponding values for `Cc1ccnc(NC(=S)NC(=O)c2cccs2)c1` are 90% and 87.7%.
As for `COc1ccc(N2C(N)=NC(N)=NC2(C)C)cc1`, the activity worked out at 78.6% in assay [1] and 86.5% in assay [2].
Consider `CCOC(=O)C1=CCN(S(=O)(=O)c2ccccc2C)C1c1ccc(Cl)cc1` (stereo not drawn), for which the figures for the activity in assay [1] and in assay [2] were 10.1% and -8.28%, respectively.
Taken in the same sequence, the figures for `COc1cc(C(=O)Nc2nc3ccccc3[nH]2)ccc1OC(F)F` were 78.9% and 69.4%.
Taken in the same sequence, the figures for `C#Cc1ccc(NC(=O)C2(C)CCN2C(=O)C2(c3ccccc3)CCCC2)cc1` (stereo not drawn) were 91.3% and 84.6%.
As for `O=C(Nc1ccccn1)c1sc2cccc(F)c2c1Cl`, the activity was found to be 82.7% in assay [1] and 76.6% in assay [2].
With `C/C(=N\NC(=O)COc1ccc(C(C)(C)C)cc1)c1cc2ccccc2o1`, the figures for the activity in assay [1] and in assay [2] were 89.2% and 84.2%, respectively.
The corresponding values for `Nc1cc2sc(-c3ccc(C(=O)O)cc3)nc2cc1Cl` are 52.8% and 42.5%.
The corresponding values for `Cc1cc(=O)[nH]c2nnc(-c3ccc(Cl)cc3)n12` are 82.2% and 78.6%.
For the compound `O=C(Nc1ccc(-c2nc3ccccc3o2)cc1)C1CCCO1` (stereo not drawn), the activity is 51.7% in assay [1] and 43% in assay [2].
In the case of `O=C(NCCN1CCOCC1)NC1(C(F)(F)F)Oc2ccc(Cl)cc2O1` (stereo not drawn), the activity was 32.6% in assay [1] and 26.8% in assay [2].
With `CC(C)CC(=O)Nc1ccc(-c2cn3ccsc3n2)cc1`, the activity in assay [1] is 85.2%; in assay [2] it was 88.2%.
Taken in the same sequence, the figures for `Cc1cccc2sc(NNC(=O)c3cc(-c4cccs4)nc4ccccc34)nc12` were 25.2% and 26.2%.
For `COn1c(SCc2cccc(Cl)c2)nc2ccccc2c1=O`, the activity in assay [1] was 52.4%; in assay [2] it was 26.3%.
As for `O=C(NC1=NCCS1)c1cccs1`, the activity in assay [1] was -8.57%; in assay [2], -38%.
Taken in the same sequence, the figures for `CC(/C=N/NC(=O)c1ccco1)=C\c1ccccc1` were 73.5% and 71.2%.
The corresponding values for `Cc1nnc(SCC(=O)Nc2ccc(-c3nc4ccccc4s3)cc2)s1` are 51.9% and 33.7%.
The corresponding values for `O=C(COc1ccc(CO)cc1Cl)Nc1ccc(F)cc1` are 44.5% and 47.6%.
Regarding `Cc1ccc2nc(-c3ccc(NC(=O)C4CCCO4)cc3)[nH]c2c1` (stereo not drawn), the activity in assay [1] worked out at 72.2%; in assay [2] it was 71.9%.
`CCOc1ncccc1C(=O)OCC(=O)Nc1ccc(-c2nc3ccc(C)cc3s2)cc1`: the values for the activity in assay [1] and in assay [2] were 60.9% and 67%, respectively.
For `COc1cc2ccccc2cc1C(=O)Nc1sc2c(c1C(N)=O)CCN(C(C)C)C2`, the activity in assay [1] came to 79.4%; in assay [2], 98.2%.
With `COc1ccc(C(=O)/C=C/Nc2cccc(O)c2)cc1`, the activity in assay [1] is 75.9%; in assay [2], 42.4%.
